What all share (assay): yeast three-hybrid, YBZ-1, SC-Leu-His + 0.5 mM 3-AT, 4 days
What all share (details): tags: N-Gal4 AD-HA kept; label: inside an RPR1-promoter hybrid RNA with tandem MS2 sites; ssRNA

One assay has as its target PUM1 PUF domain R8-CHK (Homo sapiens, UniProt Q14671 828-1176, N1122C;Y1123H;Q1126K). Put shortly: (§1)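 Matching RNA elements and Pumilio-1 PUF domain libraries, randomized at the three base-contacting residues of every repeat, were co-expressed from a centromeric plasmid in strain YBZ-1 (LexA–MS2 coat fusion, HIS3 reporter). The repeat regions were PCR-amplified and Illumina-sequenced from cells grown four days on SC-Leu (input) or SC-Leu-His + 0.5 mM 3-AT (selection). The interaction score is the log change in variant frequency from input to selection. It is computed in log2, with a pseudocount of 1 for absent variants.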

A further assay concerns the target PUM1 PUF domain R8-NYP (Homo sapiens, UniProt Q14671 828-1176, Q1126P). Put shortly: as §1
The target in the next assay is T1, PUM1 PUF domain R6-MFR (Homo sapiens, UniProt Q14671 828-1176, N1043M;Y1044F;Q1047R).
T1 sequence: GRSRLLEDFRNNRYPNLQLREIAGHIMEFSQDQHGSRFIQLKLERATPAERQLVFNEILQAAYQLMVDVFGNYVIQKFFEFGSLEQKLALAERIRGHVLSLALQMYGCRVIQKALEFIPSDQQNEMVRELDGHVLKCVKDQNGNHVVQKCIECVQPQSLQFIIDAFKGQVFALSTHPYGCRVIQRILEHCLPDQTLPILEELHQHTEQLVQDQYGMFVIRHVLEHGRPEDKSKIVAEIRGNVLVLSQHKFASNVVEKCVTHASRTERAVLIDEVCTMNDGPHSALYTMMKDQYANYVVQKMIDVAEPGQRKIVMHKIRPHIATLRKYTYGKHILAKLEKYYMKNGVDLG
Put shortly: as §1

For a further assay, the target named is T2, PUM1 PUF domain R6-NYL (Homo sapiens, UniProt Q14671 828-1176, Q1047L).
T2 sequence: T1 sequence with M216N, F217Y, R220L
Put shortly: as §1

Another assay concerns the target T3, PUM1 PUF domain R6-LWS (Homo sapiens, UniProt Q14671 828-1176, N1043L;Y1044W;Q1047S).
T3 sequence: T1 sequence with M216L, F217W, R220S
Put shortly:
as §1

A further assay concerns the target PUM1 PUF domain R3-RCA (Homo sapiens, UniProt Q14671 828-1176, C935R;R936C;Q939A). Put shortly:
as §1

A further assay has as its target PUM1 PUF domain R5-DIR (Homo sapiens, UniProt Q14671 828-1176, C1007D;R1008I;Q1011R). The method in brief:
as §1

The values that follow come from publication PMC8384837, “Expanding the binding specificity for RNA recognition by a PUF domain”.

Where a chain is given by its changes, count along the chain named.

Turning to “GGCUAGAACUAGUGGAUCCCCCGGCGCCCGGCGGCUCGAGCCCGGGUAAGCGUAAAUAGUCUGCAUGCCGCCGGGCGCCAUGCCUGCAGGUCGACUCUAGAAAACAUG”, the binding signal with PUM1 PUF domain R8-CHK was 3.49 log2 enrichment (interaction score).

With “GGCUAGAACUAGUGGAUCCCCCGGCGCCCGGCGGCUCGAGCCCGGGUAAGUGUAAAUAGUCUGCAUGCCGCCGGGCGCCAUGCCUGCAGGUCGACUCUAGAAAACAUG”, the binding signal is 3.16 log2 enrichment (interaction score) in the assay with PUM1 PUF domain R8-NYP, 6.1 log2 enrichment (interaction score) with PUM1 PUF domain R6-MFR, 5.52 log2 enrichment (interaction score) with PUM1 PUF domain R6-NYL and 6 log2 enrichment (interaction score) in the assay with PUM1 PUF domain R6-LWS.

For “GGCUAGAACUAGUGGAUCCCCCGGCGCCCGGCGGCUCGAGCCCGGGUAAGUGUAAUUAGUCUGCAUGCCGCCGGGCGCCAUGCCUGCAGGUCGACUCUAGAAAACAUG”, in the assay with PUM1 PUF domain R3-RCA, the binding signal is 3.42 log2 enrichment (interaction score).

Take “GGCUAGAACUAGUGGAUCCCCCGGCGCCCGGCGGCUCGAGCCCGGGUAAGUGUCAAUAGUCUGCAUGCCGCCGGGCGCCAUGCCUGCAGGUCGACUCUAGAAAACAUG”: the binding signal with PUM1 PUF domain R5-DIR was 3.11 log2 enrichment (interaction score).

For the sequence “GGCUAGAACUAGUGGAUCCCCCGGCGCCCGGCGGCUCGAGCCCGGGUAAGUGAAAAUAGUCUGCAUGCCGCCGGGCGCCAUGCCUGCAGGUCGACUCUAGAAAACAUG”, the binding signal in the assay with PUM1 PUF domain R6-LWS was 4.85 log2 enrichment (interaction score).
